APOBEC3G inh: blocks human APOBEC3G single-stranded DNA deamination; recombinant A3G, ssDNA deamination FAM/TAMRA fluorescence; AID 493012; 0.28% of 330,000 active; inhibition, % at 20 µM;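 active = inhibition of at least 40% at 20 µM, with no more than 30% in the related APOBEC3A deaminase screen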;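 note: plate controls were DMSO wells with A3G for no effect and wells lacking A3G enzyme for full effect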
Target sequence (Q9HC16 whole entry, looked up): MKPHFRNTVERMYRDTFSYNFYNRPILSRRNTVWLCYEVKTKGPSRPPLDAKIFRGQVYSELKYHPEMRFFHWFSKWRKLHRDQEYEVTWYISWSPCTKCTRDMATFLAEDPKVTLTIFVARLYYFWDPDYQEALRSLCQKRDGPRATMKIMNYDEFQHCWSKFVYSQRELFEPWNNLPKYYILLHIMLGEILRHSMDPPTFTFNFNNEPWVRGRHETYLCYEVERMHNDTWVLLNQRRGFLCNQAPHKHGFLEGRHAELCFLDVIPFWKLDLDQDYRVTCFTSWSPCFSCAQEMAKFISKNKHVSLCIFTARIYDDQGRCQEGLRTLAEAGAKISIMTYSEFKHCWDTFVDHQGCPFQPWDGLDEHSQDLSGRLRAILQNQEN
APOBEC3A inh: human APOBEC3A DNA deaminase inhibition | P31941 | recombinant A3A, FAM/TAMRA ssDNA deamination fluorescence | AID 493011 | inhibition, % at 20 µM | 0.41% of 330,000 active;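 active = at least 40% inhibition at 20 µM here, with at most 30% in a related deaminase screen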;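 note: plate controls were A3A with DMSO for no effect and wells lacking A3A enzyme for full effect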
M18AAP inhibitor: blocks P. falciparum M18 aspartyl aminopeptidase; inhibition, % at 7.35 µM; AID 1822; 1.2% of 290,000 active; recombinant PfM18AAP, H-Glu-NHMec fluorogenic cleavage;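 active = inhibition above the campaign mean inhibition over all tested compounds plus 3 SD, cut at about 28% in these data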;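 note: 0% = plate median of test compound wells and 100% = 2 mM ZnCl2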
PfGluPho inh: PfG6PD (Plasmodium falciparum) enzyme inhibition. PfGluPho enzyme, NADPH resazurin-diaphorase fluorescence. inhibition, % at 20 µM. 0.78% of 350,000 active;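 active = inhibition reaching at least a set limit at 20 µM in the primary screen, cut at about 59% in these data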;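 note: 0% = DMSO wells with substrate and 100% = DMSO wells lacking glucose-6-phosphate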
Yeast superoxide: lowers age-related superoxide in aged yeast cells; AID 2690; S. cerevisiae aged cells, superoxide DHE fluorescence; hits give low values; superoxide response (% of plate mean), % at 10 µM; 0.18% of 330,000 active;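 active = superoxide response under a set limit, about three screen SD below normal, cut at about 65% in these data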;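 note: yeast aged for seven days with compound at 30 °C before DHE staining; 100% = average MFI of all compound-treated wells on the plate with controls excluded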
PfG6PD confirm: confirmation of Plasmodium falciparum G6PD inhibitors. shares compounds with PfGluPho inh. inhibition, % at 20 µM. 34% of 2,400 active. recombinant PfGluPho, NADPH-diaphorase-resazurin fluorescence;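 active = inhibition of at least 50% at 20 µM in any single replicate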;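 note: 0% = DMSO with substrate and 100% = DMSO lacking glucose-6-phosphate substrate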
Diaph ctr 10uM: inhibits diaphorase or oxidizes, flagging false PfG6PD hits. shares compounds with PfGluPho inh. diaphorase-coupled resazurin reduction, fluorescence, NADPH 10 uM. inhibition, % at 20 µM. 39% of 820 active;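 active = average inhibition reaching 50% or more with the compound at 20 µM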;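 note: resorufin red fluorescence formed as diaphorase reduces resazurin using NADPH; 0% = DMSO with enzyme and 100% = DMSO without enzyme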
Diaph ctr 30uM: counter-screen for P. falciparum G6PD inhibitors: diaphorase inhibitors, oxidizers; 29% of 820 active; Diaphorase/resazurin coupled assay, resorufin fluorescence, 30 uM NADPH; inhibition, % at 20 µM; shares compounds with PfGluPho inh;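 active = inhibition averaging 50% or more, tested at 20 µM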;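 note: 0% = DMSO with enzyme and 100% = DMSO wells lacking diaphorase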
Numbers without * were called inactive; / = no result shown. This is a sample that favours compounds with a hit; in the whole collection about 2.4% have one here.

SMILES | APOBEC3G inh | APOBEC3A inh | M18AAP inhibitor | PfGluPho inh | Yeast superoxide | PfG6PD confirm | others
Cc1cc(F)ccc1S(=O)(=O)N1CCCOC1CNC(=O)C(=O)NC1CCCCC1 (stereo unspecified) | -7 | -2 | -3 | 8 | 116 | /
O=C1/C(=N\S(=O)(=O)c2cccs2)C([n+]2cccc(Cc3ccccc3)c2)=C([O-])c2ccccc21 | -6 | -6 | -1 | 63* | 122 | 26
Cc1ccc(C(=O)c2c(C)oc3c2C(=O)C(=O)c2ccccc2-3)cc1 | -9 | -2 | 15 | 107* | 118 | 92* | Diaph ctr 10uM=92*;Diaph ctr 30uM=98*
N/C(=N\c1nc2ccccc2o1)NC(=O)c1ccccc1Br | -4 | -2 | -16 | -12 | 97 | /
CCOC(=O)[C@H]1[C@H]2COc3ccc(Cl)cc3[C@@H]2N2C(=O)CN(C)C(=O)[C@@]12C | -6 | -3 | / | -15 | 74 | /
C#CCCC(=O)c1ccccc1/C=[N+](\[O-])c1ccccc1 | -9 | -1 | / | 30 | 98 | /
CN(C)CCN(Cc1ccc(Cl)cc1)c1ccccn1 | -6 | 1 | 6 | 11 | 99 | /
CCc1ccccc1N1CSC2=C(C#N)C(c3ccccc3F)CC(=O)N2C1 (stereo unspecified) | 26 | -4 | 28 | 74* | 99 | 51* | Diaph ctr 10uM=-17;Diaph ctr 30uM=-13
O=C(Nc1nnc(S(=O)(=O)N2CCCCCC2)s1)c1ccc(Cl)cc1 | -6 | -2 | -3 | 80* | 102 | 20
Nc1nc2ccccc2n1/N=C/c1ccc(-c2ccccc2)o1 | -3 | 2 | 2 | 80* | 108 | 13
O=C1C2C3c4ccccc4C(c4ccccc43)C2C(=O)N1Cc1ccccn1 (stereo unspecified) | -11 | 0 | -9 | -5 | 113 | /
CC(NC(=O)C1CC(=O)N(c2ccc3c(c2)OCCO3)C1)c1ccccc1 (stereo unspecified) | / | / | / | -8 | / | /
CC1=CC(C)(C)N(C(=O)CN2C(=O)CCC2=O)c2ccc(C)cc21 | -8 | 3 | 4 | 3 | 94 | /
CCc1c(C(=O)N2CCCN(C)CC2)csc1C | -5 | -1 | 1 | -9 | 109 | /
Cc1ccc(Cc2c(-c3ccc(Br)cc3)nc3cc(C)ccn23)cc1 | / | / | / | 109* | / | 14
C[C@H](O)[C@@H]1C(=O)N2CCc3c([nH]c4ccccc34)[C@@H]2C[C@@H]1N(C)S(=O)(=O)c1ccccc1 | / | / | / | 12 | / | /
Cc1ccc(NC(=O)c2sc(=S)n(-c3cc(C)ccc3F)c2N)cc1 | 3 | 0 | 20 | 75* | 102 | 25
O=C(Nc1ccc(F)cc1F)Nc1sccc1-c1nc2ccccc2s1 | -6 | -4 | 2 | 81* | 95 | 0
Cc1cc(/C=N/NC(=O)c2cccc([N+](=O)[O-])c2)c(C)n1-c1ccccc1 | -9 | -6 | 7 | 11 | 99 | /
CSc1ccc(C2Nc3cccc4cccc(c34)N2)cc1 | -1 | -7 | 26 | 64* | 106 | 7
CCc1ccc(Nc2n[n+](-c3ccccc3)c(-c3c(Cl)cccc3Cl)s2)cc1 | -13 | -4 | -2 | 80* | 94 | 34
O=C(OCc1ccccc1)N1CCCC1/C=C/CN1CCOCC1 (stereo unspecified) | -6 | -3 | 5 | 7 | 96 | /
CCn1c(C)c(C)c2cc(C(=O)NC3CCCCCC3)ccc21 | -3 | -6 | 8 | 10 | 88 | /
COc1ccc(C(=O)NC(=O)COC(=O)c2ccc3ncsc3c2)cc1 | -3 | -1 | 10 | / | 116 | /
Cc1nc2c(O)c3c(c(O)c2nc1C)C1C=CC3CC1 | / | / | / | 123* | / | 102* | Diaph ctr 10uM=95*;Diaph ctr 30uM=89*
SMILES | APOBEC3G inh | APOBEC3A inh | M18AAP inhibitor | PfGluPho inh | Yeast superoxide | PfG6PD confirm | others
Nc1nonc1-n1nnc(C(=O)N/N=C/c2cccc(F)c2)c1-c1ccccc1 | -5 | -1 | 2 | 85* | 95 | 44
C#CCOCCOCCOCCNc1nc(N2CCN(C(=O)CCCCCCCCCCNC(=O)[C@H](CCCCN)n3cc(CCO)nn3)CC2)nc(N2CCN(C(=O)CCCCCCCCCCNC(=O)[C@@H]([C@H](C)O)n3cc(C)nn3)CC2)n1 | -8 | -3 | / | 66* | 98 | 29
O=C(Nc1ccccc1F)C1COc2ccccc2O1 (stereo unspecified) | -1 | -5 | 1 | -20 | 96 | /
COC(=O)c1cc2cc(Cl)ccc2nc1SC | 3 | 4 | 0 | 3 | 92 | /
COc1cc2c(cc1OC)C(=O)C(Br)CC2 (stereo unspecified) | / | / | / | 112* | / | 106* | Diaph ctr 10uM=101*;Diaph ctr 30uM=98*
CC1(C)Cc2[nH]c(=S)c(C#N)cc2CO1 | 4 | -2 | 24 | 63* | 98 | 30

High-throughput results deposited in PubChem BioAssay by several laboratories.
